Results published in PubChem BioAssay (EPA / NIEHS).
Values joined by “and” are separate entries in the source; they are usually repeats but may differ in a detail not shown here. Equal entries are not always repeated. Inconclusive results are not listed. The source holds several records for some structures; these can differ, active in one and inactive in another. Active and inactive are the calls of the source. How the source made its calls: active means hit-call score of the fitted dose curve at least 0.9, where 1 is the maximum; inconclusive means response in the unintended direction; inactive means score below 0.9.

Columns and labels:
[1] = target: Cellular tumor antigen p53 (Homo sapiens) (UniProt P04637); assay: TOX21_p53_BLA_p2_ratio: Tox21 HCT-116 p53 Agonism Beta-lactamase Assay, Ratio, Phase 2 (AID 2283592)
Method in brief: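 An inducible beta-lactamase reporter in HCT116 cells signals p53 pathway activation. After 16 h chemical exposure at 37C, cells load CCF4-AM substrate for 2 h at room temperature; activity is the cleaved/uncleaved emission ratio relative to DMSO.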

[2] = TOX21_p53_BLA_p3_viability: Viability Assessment in the Tox21 HCT-116 p53 Agonism Beta-lactamase Assay, Phase 3 (AID 2283593);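 further: cells exposed to compound for 16 h before reading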
Method in brief: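 HCT-116 cells (4000/well) rested 5 h at 37C, then got DMSO compounds by pin tool (217-fold dilution) for 16 h at 37C, 5% CO2. After the bla read, CellTiter-Glo was added and luminescence read at 30 min, room temperature.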

[3] = target: Cellular tumor antigen p53 (Homo sapiens) (UniProt P04637); assay: TOX21_p53_BLA_p3_ratio: Tox21 HCT-116 p53 Agonism Beta-lactamase Assay, Ratio, Phase 3 (AID 2283596)
Method in brief: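 HCT116 p53-bla cells (4000/well) given compound in DMSO (217-fold dilution) after 5 h, incubated 16 h at 37C. CCF4-AM substrate 2 h at room temperature; 460/530 nm emission ratio, gain fitted against DMSO.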

[4] = TOX21_p53_BLA_p4_viability: Viability Assessment in the Tox21 HCT-116 p53 Agonism Beta-lactamase Assay, Phase 4 (AID 2283597);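 further: hits lower the luminescence signal meaning cytotoxicity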
Method in brief: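 Compound exposure of HCT116 cells lasts 16 h at 37C, 5% CO2, with DMSO stocks diluted 217-fold. Cellular ATP is then quantified by CellTiter-Glo luminescence after 30 min at room temperature.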

[5] = target: Cellular tumor antigen p53 (Homo sapiens) (UniProt P04637); assay: TOX21_p53_BLA_p5_ratio: Tox21 HCT-116 p53 Agonism Beta-lactamase Assay, Ratio, Phase 5 (AID 2283599)
Method in brief: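 HCT-116 cells carrying a p53-inducible beta-lactamase reporter were seeded at 4000 cells/well and dosed after 5 h with compound in DMSO (217-fold dilution). After 16 h at 37C, CCF4-AM substrate was added for 2 h, and the 460/530 nm emission ratio was scored as gain-of-signal versus DMSO.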

[6] = TOX21_p53_BLA_p5_viability: Viability Assessment in the Tox21 HCT-116 p53 Agonism Beta-lactamase Assay, Phase 5 (AID 2283600)
Method in brief: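 Counter-readout for cytotoxicity: ATP-dependent luminescence from CellTiter-Glo, read in the beta-lactamase wells after 30 min at RT, following a 16 h compound exposure at 37C.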

[7] = target: Cellular tumor antigen p53 (Homo sapiens) (UniProt P04637); assay: TOX21_p53_BLA_p4_ratio: Tox21 HCT-116 p53 Agonism Beta-lactamase Assay, Ratio, Phase 4 (AID 2283601)
Method in brief: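 HCT116 cells carrying an inducible beta-lactamase reporter were plated at 4000 cells/well, rested 5 h, then exposed to compounds in DMSO (217-fold dilution) for 16 h at 37C. CCF4-AM substrate was loaded 2 h at room temperature; 460/530 nm emission ratio scored gain-of-signal versus DMSO.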

[8] = TOX21_TRB_BLA_Antagonist_Followup_viability: Viability Assessment in the Tox21 Thyroid Hormone Receptor beta Antagonism Beta-lactamase (BLA) Follow-Up Assay (AID 2283961)
Method in brief: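 Cytotoxicity is measured in parallel with the antagonist-mode TRβ beta-lactamase screen, using ATP-coupled luciferase luminescence. Engineered HEK293T cells are treated for 18 h with 11-point compound series in triplicate.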

[9] = TOX21_TR_RXR_BLA_Antagonist_Followup_viability: Viability Assessment in the Tox21 Thyroid Hormone Receptor beta Retinoid X Receptor alpha (RXRa) Antagonism Beta-lactamase (BLA) Follow-Up Assay (AID 2283979)
Method in brief: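 RXRa-UAS-bla HEK293T cells seeded 2,500/well in phenol red-free DMEM with 2% charcoal-stripped FBS, attached 5 h, then exposed to compounds at 11 concentrations in triplicate for 16 h at 37C/5% CO2. Viability read by CellTiter-Glo ATP luminescence; bidirectional fit versus DMSO.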

Measured: AC50

Cellular tumor antigen p53 (Homo sapiens), sequence (P04637 whole entry, looked up): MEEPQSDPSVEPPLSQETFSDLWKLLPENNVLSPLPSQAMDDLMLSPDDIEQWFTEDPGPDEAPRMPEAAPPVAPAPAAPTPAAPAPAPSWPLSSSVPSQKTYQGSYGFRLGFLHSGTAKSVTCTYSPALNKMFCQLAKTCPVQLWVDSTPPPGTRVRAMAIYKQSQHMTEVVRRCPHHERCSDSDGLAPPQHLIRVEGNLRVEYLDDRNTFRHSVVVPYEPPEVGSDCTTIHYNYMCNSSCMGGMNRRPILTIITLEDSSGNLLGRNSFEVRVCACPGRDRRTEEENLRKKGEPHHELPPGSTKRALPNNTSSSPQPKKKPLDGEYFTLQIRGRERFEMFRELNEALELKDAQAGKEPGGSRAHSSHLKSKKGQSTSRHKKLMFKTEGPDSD

COc1cccc(N(C)C(=S)Oc2ccc3c(c2)CCCC3)n1
not listed: [8] | [9]
inactive: all other assays above

CCCC(=O)N1CCCN(c2nc(N)c3cc(OC)c(OC)cc3n2)CC1
not listed: [8] | [9]
inactive: all other assays above

Oc1ccc(OCc2ccccc2)cc1
inactive: [2] | [4] | [5] | [6] | [7] | [8] | [9]
active: [1] 25.1 µM and 9.17 µM | [3] 25.7 µM and 10.9 µM | [7] 9.05 µM
